# Compound activity (PubChem)
# RE007 growth inh: less growth of the S. pombe RE007 Vpr strain; AID 651644; S. pombe RE007 Vpr strain, BacTiter-Glo ATP luminescence, 24 h; Potency, µM (titrated, usually from 92.2 µM), most hits filed as inhibitors; hit rate 0.21% among 360,000; active means well fitted falling curve with a large enough effect; inconclusive means small, poorly fitted or top-dose-only effect; inactive means no such curve, though single readings can be large or run the other way; further: nearly all actives have a fitted effect of over 50% in size
#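 Fission yeast strain RE007, carrying one chromosomally integrated HIV-1 vpr copy, was seeded at OD 0.01 in PMG+AL medium with 23 nL pinned compound. After 24 h at 30 °C and 99% humidity, viability was read by BacTiter-Glo luminescence.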
# NS1 inh: inhibitors of influenza NS1 protein function; AID 2326; Potency, µM (titrated, usually from 46.1 µM); hit rate 0.4% among 270,000; calls by dose curve; further: actives are rising curves; nearly all actives have a fitted effect of over 50% in size
#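 Compounds were scored for reversing the slow growth caused by influenza A NS1 in S. cerevisiae, measured by optical density at 600 nm. Assay medium contained 2% galactose at pH 6.0; NS1-free yeast of the same strain were the positive control.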
# Pf growth 96h: inhibits malaria parasite growth, 96 h | P. falciparum luciferase reporter growth, 96 h | Potency, µM (titrated, usually from 28.7 µM), hits mostly inhibitors | hit rate 6.9% among 320,000
#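 Readout is luminescence from an integrated firefly luciferase in P. falciparum. Red cells, 2% hematocrit and 0.05% parasitemia final, were cultured with compound through two parasite generations (96 hours) at 37 C, 5% CO2.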
# Pf growth 48h: P. falciparum growth inhibition at 48 hours (one generation); P. falciparum luciferase growth in erythrocytes, 48 h; Potency, µM (highest dose often 28.7 µM), actives largely listed as inhibitors; hit rate 5.9% among 310,000; AID 504832
#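 Cell-based growth assay: transgenic P. falciparum expressing firefly luciferase, cultured in red cells within RPMI 1640 containing 0.5% w/v Albumax, 24 mM bicarbonate and gentamycin. A drop in luciferase activity indicates inhibition.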
# SARS PLpro yeast: blocks SARS-CoV papain-like protease in a yeast assay. hit rate 0.19% among 330,000. Potency, µM (titrated, usually from 32.9 µM), hits mostly activators. S. cerevisiae expressing SARS-CoV PLpro, growth rescue; calls by dose curve; further: nearly all actives have a fitted effect of over 55% in size
# Hits are given with their value; n = inactive; u = inconclusive; x = no result shown. The list is not random: actives were taken first. Their share in the collection is about 9.5%. Unless noted, the call rests on the fitted dose curve; in most records, active means well fitted inhibition curve with a large enough effect; inconclusive means small, poorly fitted or top-dose-only effect, or another doubt; inactive means no such curve, though single readings can be large or run the other way.
SMILES,RE007 growth inh,NS1 inh,Pf growth 96h,Pf growth 48h,SARS PLpro yeast
Cc1ccc(-c2cc(C(=O)N/N=C/c3ccco3)[nH]n2)cc1,n,n,n,12µM,n
Cc1ccc(NC(=O)Nc2cccnc2)cc1Cl,n,n,u,u,n
C[N+](C)(CCOc1ccccc1)Cc1ccccc1 (tested in a mixture with another compound),n,n,n,10.4µM,u
CC(=O)C1C(=O)c2c(cccc2[N+](=O)[O-])C1=Nc1cccc(Cl)c1 (configuration not stated),n,n,u,1.5µM,n
CCOC(=O)c1c(-c2ccccc2Cl)csc1NC(=O)c1cc(S(=O)(=O)N2CCOCC2)ccc1C,n,n,u,14.7µM,n
NC(=O)NC(=O)C[n+]1cccc(/C=N/O)c1,n,x,10µM,n,n
Cc1nc(C(=O)N/N=C/c2[nH]ncc2Br)cs1,n,n,1.47µM,1.65µM,n
COc1ccc(OC)c(C(C)NC(=O)c2ccc(Br)cc2)c1 (configuration not stated),n,n,n,n,n
CC(NCC1(N2CCOCC2)CCCCC1)C(=O)Nc1ccc(Cl)cc1Cl (configuration not stated),n,x,9.3µM,u,n
CC(=O)c1cccc(NC(=O)CSc2ccc(-c3ccco3)nn2)c1,n,n,n,n,n
CCc1ccc(/C=C/C(=O)c2cc(Br)ccc(=O)c2O)cc1,n,n,x,u,n
O=C(NCc1ccccc1F)C1CCCN(S(=O)(=O)N2CCOCC2)C1 (configuration not stated),n,n,n,n,n
Cn1c(-c2ccccc2)c(C(=O)CCl)c2ccccc21,n,n,n,u,n
Cc1ccccc1OCC(=O)NNC(=O)CSc1nc(N)cc(N)n1,n,x,8.3µM,n,n
COc1ccc(Cl)cc1NC(=O)CN(C)C(=O)c1ccc(N2CCCCC2)c([N+](=O)[O-])c1,n,x,u,13.1µM,x
COc1ccc(NC(=S)N2CCN(S(=O)(=O)c3ccccc3)CC2)cc1,n,n,10.4µM,n,n
CC1C(=O)N2CCCc3cc(S(=O)(=O)N4CCC(C(N)=O)CC4)cc1c32 (configuration not stated),n,n,u,n,n
CC(C)Cn1c(N)c(C(=O)COC(=O)c2cc(S(=O)(=O)N3CCOCC3)ccc2Br)c(=O)n(C)c1=O,n,x,x,x,n
COC1OC(CO)C(OC2OC(C(=O)O)C(OC3OC(COS(=O)(=O)O)C(OC4OC(C(=O)O)C(OC5OC(CO)C(OC6OC(C(=O)O)C(OC7OC(COS(=O)(=O)O)C(OC8OC(C(=O)O)=C[C@H](O)C8OS(=O)(=O)O)C(O)C7NC(C)=O)[C@@H](O)C6O)C(O)C5NC(C)=O)[C@@H](O)C4O)C(O)C3NC(C)=O)[C@@H](O)C2O)C(O)C1NC(C)=O (some centres not stated),x,x,7.6µM,12µM,x
CC(=O)Nc1ccc(CN2CCN(CC=C(C)C)C(CCO)C2)cc1 (configuration not stated),n,n,u,n,n
COc1ccc(-c2csc(NC(=O)C3CC(=O)N(Cc4ccco4)C3)n2)cc1 (configuration not stated),n,x,u,u,n
Cn1cnc(S(=O)(=O)Nc2ccccc2C(=O)NCC2CC2)c1,n,n,n,4.7µM,n
O=C(NCc1ccco1)c1ccc(CNc2c(N3CCCCC3)c(=O)c2=O)cc1,n,n,10.4µM,n,n
COCCCNc1nc2c([nH]1)c(=O)[nH]c(=O)n2C,n,n,n,n,n
COc1ccc2nc(Nc3nc(CSc4nnnn4-c4ccccc4)cc(=O)[nH]3)nc(C)c2c1,n,n,u,x,n
SMILES,RE007 growth inh,NS1 inh,Pf growth 96h,Pf growth 48h,SARS PLpro yeast
COc1ccc(C(C)C)cc1S(=O)(=O)N1CCN(C)CC1,n,n,12µM,x,n
O=C(COCC(=O)N/N=C/c1ccccc1F)N/N=C/c1ccccc1F,n,n,9.3µM,n,n
O=C(C[n+]1cc(-c2ccccc2)n2c1CCC2)OCc1ccccc1,n,n,u,n,n
COc1ccc(CN(C)C(C)C(=O)Nc2ccc(S(=O)(=O)N3CCCCC3)cc2)c(OC)c1 (configuration not stated),n,x,x,x,n
CC(C)(C)NC(=O)CN(Cc1ccc2c(c1)OCO2)C(=O)CNS(=O)(=O)c1ccccc1,n,n,u,n,n
Cc1nn(-c2ccccc2)c(C)c1/C=N/NC(=O)c1cc(C(C)(C)C)[nH]n1,n,n,u,u,n
O=C(c1cc(-c2ccccc2)n[nH]1)N1CCc2c([nH]c3ccccc23)C1c1ccccn1 (configuration not stated),n,n,8.3µM,u,n
Cc1nnc2ccc(-c3ccc(NC(=O)Cc4cccs4)cc3)nn12,n,n,9.3µM,n,n
CCc1ccccc1OCC(=O)Nc1cc(S(=O)(=O)N2CCOCC2)ccc1N1CCCCC1,n,x,1.04µM,2.94µM,n
